Most compounds without a hit are left out; they make up all but 2.9% or so of the library.
Rtt109 Vps75: inhibitors of Candida albicans Rtt109/Vps75 histone acetyltransferase; Q5AAJ8; purified Rtt109/Vps75, ThioGlo CoA-SH fluorescence, 4 h; inhibition, % at 34.9 µM; 330,000 tested, 0.16% active; AID 540336;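 active = inhibition of at least 50% in every replicate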
DAGLB inhibitor: diacylglycerol lipase beta (human) inhibition | Q8NCG7 | HEK293T DAGLB membrane lysate, EnzChek fluorogenic substrate | inhibition, % at 5.17 µM | 340,000 tested, 0.059% active | AID 504411; in the data active = inhibition above about 34%;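 note: 0% = enzyme with vehicle and 100% = wells lacking enzyme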
Target sequence (Q8NCG7 whole entry, looked up): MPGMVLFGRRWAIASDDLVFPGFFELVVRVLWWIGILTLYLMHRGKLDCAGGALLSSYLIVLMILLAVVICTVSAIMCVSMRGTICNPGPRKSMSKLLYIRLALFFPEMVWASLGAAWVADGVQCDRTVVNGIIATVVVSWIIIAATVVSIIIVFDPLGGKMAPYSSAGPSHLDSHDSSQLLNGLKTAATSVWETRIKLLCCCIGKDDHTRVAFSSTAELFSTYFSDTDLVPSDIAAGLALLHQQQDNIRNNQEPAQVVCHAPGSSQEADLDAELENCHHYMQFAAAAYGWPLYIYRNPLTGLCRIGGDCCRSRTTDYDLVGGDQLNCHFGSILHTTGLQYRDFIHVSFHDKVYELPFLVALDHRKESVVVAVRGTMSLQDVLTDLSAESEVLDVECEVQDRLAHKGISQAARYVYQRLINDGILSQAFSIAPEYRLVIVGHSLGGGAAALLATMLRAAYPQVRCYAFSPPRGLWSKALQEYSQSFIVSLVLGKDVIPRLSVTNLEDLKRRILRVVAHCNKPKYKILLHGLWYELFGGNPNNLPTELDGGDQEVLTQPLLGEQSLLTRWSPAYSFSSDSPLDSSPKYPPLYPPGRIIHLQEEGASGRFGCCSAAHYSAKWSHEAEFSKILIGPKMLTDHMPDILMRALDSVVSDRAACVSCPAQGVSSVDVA
Cardio protect: myocardial damage modulation in H9c2 cells. 360,000 tested, 0.63% active. H9c2 cardiomyocytes, H2O2 injury protection, ATPLite, 2 h. protection from H2O2 cell death, % at 20 µM. AID 588492;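 active = compounds giving at least 50% protection of heart cells from peroxide-induced death in the single-dose screen, raw or plate-pattern-corrected value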;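 note: 0% = DMSO wells with peroxide and 100% = DMSO wells without peroxide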
HGIII-sPLA2 inh: Blocks human group III sPLA2 activity; Q9NZ20; QFRET BODIPY PC-A2 liposome hydrolysis, fluorescence; inhibition, % at 12.2 µM; 370,000 tested, 0.56% active;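 active = inhibition above mean plus 3 SD of compounds lying within the high and low control bounds, cut at about 19% in these data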;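 note: 0% = median of test compound wells and 100% = no enzyme DMSO wells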
ABHD5 PLIN5 PPI: ABHD5-PLIN5 protein interaction inhibition; Q00G26+Q8WTS1; Split G. princeps luciferase complementation, luminescence, 4 h; inhibition, % at 4 µM; 360,000 tested, 0.78% active; AID 602281;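 active = inhibition above the mean inhibition across every tested compound plus 3 SD, cut at about 22% in these data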;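 note: 0% = DMSO only wells and the 100% control is not disclosed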
Myeloid diff 2: compounds promoting myeloid differentiation. ER-HoxA9 myeloid progenitors, lysozyme-GFP differentiation, flow cytometry. calls only at 10 µM. 360,000 tested, 1% active. AID 624256;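 active = normalized GFP-positive differentiation at or above the plate's own cutoff, the solvent-only control mean plus 3 SD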;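 note: cells exposed to compound for four days before flow analysis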
sPLA2 confirm: human GIII-sPLA2 inhibition, confirmation | shares compounds with HGIII-sPLA2 inh | recombinant hGIII-sPLA2, BODIPY PC-A2 QFRET fluorescence | inhibition, % at 12.2 µM | 2,000 tested, 34% active | AID 743280;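 active = mean inhibition across triplicates above the hit cutoff set in the earlier primary screen, cut at about 19% in these data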;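 note: 0% = enzyme with DMSO and 100% = DMSO wells lacking enzyme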
535nm interf: optically interferes with 535nm fluorescence in sPLA2 counter-screen | shares compounds with HGIII-sPLA2 inh | BODIPY FL product fluorescence interference, QFRET | inhibition, % at 12.2 µM | 2,000 tested, 8.5% active | AID 743282;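 active = average inhibition above the solvent-only control mean plus 3 SD, cut at about 6% in these data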;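 note: 0% = DMSO with substrate plus product and 100% = DMSO with substrate alone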
BODIPY interf DR: interferes with 535nm fluorescence in dose response counter-screen; 240 tested, under 10 active; IC50, µM; shares compounds with HGIII-sPLA2 inh; BODIPY FL product fluorescence interference, cell-free;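 active = IC50 at or below 10 µM; inactive = IC50 above 10 µM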
Active calls of the source: *.

Screening Cc1ccc(/C=N/n2c(C3CCCCC3)n[nH]c2=S)s1 returned Rtt109 Vps75 3, DAGLB inhibitor -7, Cardio protect -2, HGIII-sPLA2 inh 22*, ABHD5 PLIN5 PPI 4, Myeloid diff 2 inactive, sPLA2 confirm 16 and 535nm interf 2.
COc1cccc(/C=C2\Oc3ccc(O)cc3C2=O)c1O was read as Rtt109 Vps75 5, DAGLB inhibitor -5, Cardio protect -19, HGIII-sPLA2 inh -14, ABHD5 PLIN5 PPI 2 and Myeloid diff 2 inactive.
For COc1ccc(-c2cc(N)n(S(=O)(=O)c3ccc(F)cc3)n2)cc1OC the results were Rtt109 Vps75 -2, DAGLB inhibitor -3, Cardio protect -34, HGIII-sPLA2 inh -3, ABHD5 PLIN5 PPI -5 and Myeloid diff 2 inactive.
Screening N#C/C(=C\c1ccc(OCCN2CCOCC2)cc1)C(=O)Nc1ccccc1 returned Rtt109 Vps75 -5, DAGLB inhibitor 0, Cardio protect 6, HGIII-sPLA2 inh -20, ABHD5 PLIN5 PPI -6 and Myeloid diff 2 inactive.
COc1cc(CNCCN(C)C)c(Br)cc1OCC(=O)NCc1ccccc1 was read as Rtt109 Vps75 -1, DAGLB inhibitor 1, Cardio protect 10, HGIII-sPLA2 inh 22*, ABHD5 PLIN5 PPI 0, Myeloid diff 2 inactive, sPLA2 confirm 2 and 535nm interf -20.
`Nc1[nH]n(-c2ccccc2)c(=O)c1N=Nc1ccccc1` gave Rtt109 Vps75 2, DAGLB inhibitor 19, Cardio protect 10, HGIII-sPLA2 inh 23*, ABHD5 PLIN5 PPI 1, Myeloid diff 2 inactive, sPLA2 confirm 33* and 535nm interf 6.3*.
For O=C(NNC(=O)C1CCN(S(=O)(=O)c2c(Cl)cccc2Cl)CC1)c1ccccc1O the results were Rtt109 Vps75 2, DAGLB inhibitor 2, Cardio protect 33, HGIII-sPLA2 inh 25*, ABHD5 PLIN5 PPI 8, Myeloid diff 2 inactive, sPLA2 confirm 14 and 535nm interf -3.
`CNCc1ccccc1Sc1cc(O)ccc1O` gave Rtt109 Vps75 -11, DAGLB inhibitor 6, Cardio protect 3, HGIII-sPLA2 inh 20*, ABHD5 PLIN5 PPI 7, Myeloid diff 2 inactive, sPLA2 confirm 38*, 535nm interf -6 and BODIPY interf DR >122.
N#Cc1cc(O)c(-n2nnc3ccccc32)cc1C#N was read as Rtt109 Vps75 -1, DAGLB inhibitor 0, Cardio protect -10, HGIII-sPLA2 inh -1, ABHD5 PLIN5 PPI -9 and Myeloid diff 2 inactive.
Screening C(=NOCCc1ccccc1)c1cccnc1 returned Rtt109 Vps75 3, DAGLB inhibitor -2, Cardio protect -1, HGIII-sPLA2 inh 20*, ABHD5 PLIN5 PPI -2, Myeloid diff 2 inactive, sPLA2 confirm -4 and 535nm interf -5.
`CCCN(CCO)CCCc1ccccc1` gave Rtt109 Vps75 0, DAGLB inhibitor 1, Cardio protect 11, HGIII-sPLA2 inh -3, ABHD5 PLIN5 PPI 0 and Myeloid diff 2 inactive.
`O=C1NC[C@H](c2ccccc2)OC(=O)[C@H](Cc2ccc(F)cc2)C/C=C\C[C@@H]1CC(=O)N(CCO)Cc1ccccc1` gave Rtt109 Vps75 15, DAGLB inhibitor -3, Cardio protect 30, HGIII-sPLA2 inh 2, ABHD5 PLIN5 PPI 1 and Myeloid diff 2 inactive.
COc1ccc([C@@H]2CC(=O)[C@@H]3CN(S(=O)(=O)c4ccc(Cl)cc4)[C@H](c4ccc(C)cc4)C[C@@H]3N2S(=O)(=O)c2ccccc2)cc1 was read as Cardio protect -2, HGIII-sPLA2 inh -2, ABHD5 PLIN5 PPI 6 and Myeloid diff 2 inactive.
For CCCCn1c(N)c(N(CCOC)C(=O)c2ccc(F)c(S(=O)(=O)N3CCOCC3)c2)c(=O)[nH]c1=O the results were Rtt109 Vps75 11, DAGLB inhibitor -5, Cardio protect -2, HGIII-sPLA2 inh 20*, ABHD5 PLIN5 PPI 6, Myeloid diff 2 inactive, sPLA2 confirm 7 and 535nm interf -5.

Screening results: PubChem BioAssay, several laboratories
